We go through 67 compounds from PubChem BioAssay AID652136 (The Scripps Research Institute Molecular Screening Center, 2013).

The inhibition is the change of the read-out against control, counted positive when it falls.

In all, about 2,400 compounds went through this assay and about 1,900 (79%) were called active.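 The calls were made as follows: active = inhibition above the mean of all tested compounds plus 3 SD (cut at about 3% in these data); inactive = the rest.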 The set was probably picked from earlier hits. Not all results are given here.

This assay is described as follows: StAR reporter signal changes without DAX1, counter-screen for DAX1 inhibitor project, cell-based, luminescence, AF-2 mutant SF-1, transactivation (AID 652136).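 Also: 0% = DAX-1 transfected cells with DMSO and 100% = cells without DAX-1 with DMSO.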 As to conditions: HEK293 StAR-luciferase, SF-1 AF2 mutant, at 6.8 µM, active compounds read high. On the technique in general: A counterscreen serves to expose hits that act by an unwanted route or on another target.
For `O=C(NCCc1c[nH]c2ccccc12)c1cc2ccccc2oc1=O`, the inhibition is 7.29% (active).

For `NC(=O)CSc1nnc(NC(=O)c2ccc3ccccc3c2)s1`, the inhibition was 7.69% (active).

As for `CN(C(=O)c1cc2c(=O)n3ccccc3nc2s1)C1CCCCC1`, the inhibition was 3.77% (active).

As for `O=C(NC(=S)NC1CCCCC1)c1ccc(Cl)cc1`, the inhibition was 4.24% (active).

Regarding `COc1ccc(CCNC(=O)COC(=O)Cc2ccccc2F)cc1`, the inhibition was -0.5% (inactive).

For `S=C(c1ccc(-c2ccccc2)o1)N1CCCCC1`, the inhibition is 5.47% (active).

Consider `O=[N+]([O-])c1ccc2oc(-c3cccc(O)c3)nc2c1`, for which the inhibition is 8.65% (active).

For `CC[C@]1(O)C[C@@H]2CN(CCc3c([nH]c4ccccc34)[C@@](C(=O)OC)(c3cc4c(cc3OC)N(C)[C@H]3[C@@](O)(C(=O)OC)[C@H](OC(C)=O)[C@]5(CC)C=CCN6CC[C@]43[C@@H]65)C2)C1`, the inhibition is -6.49% (inactive).

As to `Cc1sc(NC(=O)c2ccc3ncsc3c2)c(C(N)=O)c1C`, the inhibition was 5.5% (active).

For `COc1ccccc1-c1cc(C(=O)N2CCCCC2)no1`, the inhibition is 7.48% (active).

Consider `CCc1ccc(NC2Nc3cc(C)nn3S2)cc1` (configuration not stated), for which the inhibition was 5.97% (active).

Take `O=C(Nc1ncccc1O)c1ccc(S(=O)(=O)N2CCCCCC2)cc1`: the inhibition was 2.43% (inactive).

Regarding `O=c1c2c(nc3cc(-c4cccc(Cl)c4)[nH]n13)CCCC2`, the inhibition is 5.64% (active).

For `c1ccc2[nH]c(-c3nc4ccccc4[nH]3)nc2c1`, the inhibition is 8.74% (active).

`COc1ccc(CCOC2OC(CO)C(OC(=O)/C=C/c3ccc(O)c(OC)c3)C(O[C@H]3O[C@@H](C)[C@H](O)[C@@H](O)[C@H]3O)C2O)cc1O` (some centres not stated): the inhibition was 1.22% (inactive).

As for `O=C(c1cc(-c2ccccc2O)on1)N1CCCC1`, the inhibition was 7.17% (active).

With `NS(=O)(=O)c1ccc2nc(NC(=O)C3=COCCO3)sc2c1`, the inhibition is 5.19% (active).

For `COc1cc(OC)c(C(=O)NNC(=O)c2ccc(NS(=O)(=O)c3cccs3)cc2)cc1OC`, the inhibition is -0.43% (inactive).

Take `COc1ccccc1Cc1c(-c2ccc(F)cc2)nc2ccc(C)cn12`: the inhibition was 3.36% (active).

As for `CSCCC(NC(=O)c1ccco1)C(=O)Nc1cc(C)ccn1` (configuration not stated), the inhibition is 7.83% (active).

Take `Cc1ccc(S(=O)Cc2ccc(C(=O)N3CCN(C4CCCCC4)CC3)o2)cc1` (configuration not stated): the inhibition is 2.33% (inactive).

As for `CCSc1nnc(NC(=O)c2ccc(C)cc2)s1`, the inhibition was 6.21% (active).

Turning to `CC1CCN(CCCNC(=O)CN2C(=O)CSc3ccc(S(=O)(=O)N4CCCCC4)cc32)CC1`, the inhibition is 1.65% (inactive).

Consider `O=C(c1cnn2ccccc12)N1CCc2ccccc21`, for which the inhibition was 6.23% (active).

On to `Cc1ccnc(NC(=O)CCNS(=O)(=O)c2ccc(C)c(C)c2)c1`, for which the inhibition is 9.35% (active).

In the case of `Nc1ccc(C(=O)Nc2ccccc2N)cc1`, the inhibition was 42.6% (active).

With `O=C(Nc1ccc2ccccc2c1[N+](=O)[O-])c1ccccc1`, the inhibition is 6.14% (active).

On to `CC(C)c1ccc(C=NNc2ccc([N+](=O)[O-])cn2)cc1`, for which the inhibition was 7.98% (active).

`C(=N\Nc1ccc2ccccc2n1)/c1ccc2c(c1)OCO2`: the inhibition was 2.84% (inactive).

Take `C=CCn1c(SCC(=O)Nc2ccc(NC(C)=O)cc2)nc2sc(C)c(C)c2c1=O`: the inhibition is -2.48% (inactive).

On to `Cc1ccccc1OCC(=O)Nc1ccc2c(c1)ncn2C`, for which the inhibition was 5.06% (active).

Take `Cc1ccc(C(=O)NNC(=O)c2ccc3c(c2)OCCO3)cc1`: the inhibition was 2.35% (inactive).

Turning to `C/C(=N\NC(=O)c1ccccc1F)c1ccccn1`, the inhibition was -9.06% (inactive).

In the case of `Cc1ccc(-c2nc3ccccc3[nH]2)cc1N`, the inhibition was 8.86% (active).

With `Cc1ccc(-n2cc3ccc([N+](=O)[O-])cc3n2)cc1`, the inhibition is 6.18% (active).

As to `COc1ccc2nc(SCc3ccccc3)nc(C)c2c1`, the inhibition was 8.35% (active).

Turning to `Cc1ccccc1Nc1nc(N)nc(CSc2ccccc2)n1`, the inhibition is 9.51% (active).

For `Cc1cccc(NC(=O)/C=C/c2ccc3c(c2)OCO3)n1`, the inhibition was 6.21% (active).

Take `O=C(O)c1cccc(N=NN2CCCCCC2)c1`: the inhibition is 8.65% (active).

In the case of `CC(C)c1ccc(Nc2nnc(SCC(=O)c3nnc(-c4ccccc4)o3)s2)cc1`, the inhibition was 5.91% (active).

Take `CC(Oc1ccccc1[N+](=O)[O-])C(=O)N/N=C/c1ccoc1` (configuration not stated): the inhibition is -0.59% (inactive).

Consider `CN1CCN(C(=O)c2ccc(-c3ccc(Br)cc3)o2)CC1`, for which the inhibition is 4.28% (active).

With `COc1ccc(-c2csc(Nc3ccccn3)n2)cc1`, the inhibition is 5.68% (active).

As to `Nc1ccc2nn(-c3ccc(Cl)cc3)nc2c1`, the inhibition is 10.2% (active).

Take `CCC(=O)Nc1ccc(-c2ccc(N3CCCCC3)nn2)cc1`: the inhibition was 2.89% (active).

`O=C(NCCc1ccc(F)cc1)c1ccc2nccnc2c1`: the inhibition is 8.87% (active).

In the case of `O=C(N/N=C\C1CC=CCC1)c1ccc(Br)o1` (configuration not stated), the inhibition is 0.2% (inactive).

Turning to `CN1OC[C@@H]2CN[C@H](c3ccc(-c4ccccc4)cc3)C[C@@H]21`, the inhibition is 5.72% (active).

Turning to `CCc1ccc2oc(-c3ccc(N)cc3)nc2c1`, the inhibition was 4.11% (active).

Consider `O=C(O)c1ccc(N/N=C/c2cn(-c3ccccc3)nc2-c2cccs2)cc1`, for which the inhibition was 6.77% (active).

For `COc1ccccc1CCC(=O)OCC(=O)N1CCN(S(=O)(=O)c2ccc(C)cc2C)CC1`, the inhibition is 1.55% (inactive).

With `O=C(NCC1(N2CCCCC2)CCCCC1)c1ccc(NS(=O)(=O)c2ccc(F)cc2)cc1`, the inhibition is 6.24% (active).

Take `COC(=O)Nc1nc2ccc(C(=O)C3CC3)cc2[nH]1`: the inhibition is -5.19% (inactive).

Regarding `O=C(Nc1ccccc1)c1ccc2c(c1)OCCCO2`, the inhibition is 7.83% (active).

Turning to `Cc1cc(C(=O)NCCc2ccc(Cl)cc2)c(C)o1`, the inhibition is 2.83% (inactive).

With `CCCOc1ccc(C(=O)NCCc2ccccc2)cc1`, the inhibition was 4.75% (active).

For the compound `CCOc1ccc(-c2nnc(-c3ccco3)o2)cc1`, the inhibition was 3.8% (active).

As for `O=C(Nc1ccccc1)Nc1nc2ccccc2s1`, the inhibition was 10.3% (active).

With `COc1cc(C2c3cc4c(cc3C(O)C3COC(=O)C23)OCO4)cc(OC)c1OC` (configuration not stated), the inhibition was -5.65% (inactive).

For the compound `Cn1ccnc1SCC(=O)Nc1ccc2c(c1)OCCO2`, the inhibition was 5.39% (active).

As for `c1ccc(Cc2c(-c3ccco3)nc3c4ccccc4ccn23)cc1`, the inhibition is 8.27% (active).

For `CC1CCCN(c2ccc(C(=O)NCCc3ccccc3)cn2)C1` (configuration not stated), the inhibition was 3.59% (active).

Regarding `Cc1ccc(N/C=C/C(=O)c2ccccc2)cc1C`, the inhibition was 4.16% (active).

As to `COC(=O)c1sc(NC(=O)c2ccc(OC)cc2OC)nc1C`, the inhibition is 3.15% (active).

Regarding `COc1ccc2nc(-c3ccccn3)ccc2c1`, the inhibition was 5.03% (active).

Turning to `CCOc1cccc(/C=C/c2ccc3ccccc3n2)c1OC(C)=O`, the inhibition was 2.8% (inactive).

Consider `COc1cccc(/C=C/C(=O)Nc2ccc3c(c2)OCCO3)c1`, for which the inhibition is 3.61% (active).
